Measurements taken from PubChem BioAssay.
Inconclusive results are not listed. The source made the active and inactive calls. Cut-off read from the data, not from the text of the source, unless noted: active = inhibition above about 30%; inactive = the rest.

What was measured:
[1] = reducers of endogenous Her2 protein level, primary screen, SKBR3 breast tumor cells, AlphaScreen, ATP viability (AID 461;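 active = Her2 level under about 52% in both replicate screens, with viability over 70% of control, limit read from the data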;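 for Her2 level: lower value means less Her2 protein in the cells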;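 for viability: percent of carrier control wells set as 100% viability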); settings: 18-24 h, measured here: SKBR3 viability, ATP luminescence, at 10 µM
[2] = target: Receptor tyrosine-protein kinase erbB-2 (Homo sapiens) (UniProt P04626); assay: as above; settings: 18-24 h, at 10 µM, stronger effect = lower value
Chain of Receptor tyrosine-protein kinase erbB-2 (Homo sapiens) (P04626 whole entry, looked up): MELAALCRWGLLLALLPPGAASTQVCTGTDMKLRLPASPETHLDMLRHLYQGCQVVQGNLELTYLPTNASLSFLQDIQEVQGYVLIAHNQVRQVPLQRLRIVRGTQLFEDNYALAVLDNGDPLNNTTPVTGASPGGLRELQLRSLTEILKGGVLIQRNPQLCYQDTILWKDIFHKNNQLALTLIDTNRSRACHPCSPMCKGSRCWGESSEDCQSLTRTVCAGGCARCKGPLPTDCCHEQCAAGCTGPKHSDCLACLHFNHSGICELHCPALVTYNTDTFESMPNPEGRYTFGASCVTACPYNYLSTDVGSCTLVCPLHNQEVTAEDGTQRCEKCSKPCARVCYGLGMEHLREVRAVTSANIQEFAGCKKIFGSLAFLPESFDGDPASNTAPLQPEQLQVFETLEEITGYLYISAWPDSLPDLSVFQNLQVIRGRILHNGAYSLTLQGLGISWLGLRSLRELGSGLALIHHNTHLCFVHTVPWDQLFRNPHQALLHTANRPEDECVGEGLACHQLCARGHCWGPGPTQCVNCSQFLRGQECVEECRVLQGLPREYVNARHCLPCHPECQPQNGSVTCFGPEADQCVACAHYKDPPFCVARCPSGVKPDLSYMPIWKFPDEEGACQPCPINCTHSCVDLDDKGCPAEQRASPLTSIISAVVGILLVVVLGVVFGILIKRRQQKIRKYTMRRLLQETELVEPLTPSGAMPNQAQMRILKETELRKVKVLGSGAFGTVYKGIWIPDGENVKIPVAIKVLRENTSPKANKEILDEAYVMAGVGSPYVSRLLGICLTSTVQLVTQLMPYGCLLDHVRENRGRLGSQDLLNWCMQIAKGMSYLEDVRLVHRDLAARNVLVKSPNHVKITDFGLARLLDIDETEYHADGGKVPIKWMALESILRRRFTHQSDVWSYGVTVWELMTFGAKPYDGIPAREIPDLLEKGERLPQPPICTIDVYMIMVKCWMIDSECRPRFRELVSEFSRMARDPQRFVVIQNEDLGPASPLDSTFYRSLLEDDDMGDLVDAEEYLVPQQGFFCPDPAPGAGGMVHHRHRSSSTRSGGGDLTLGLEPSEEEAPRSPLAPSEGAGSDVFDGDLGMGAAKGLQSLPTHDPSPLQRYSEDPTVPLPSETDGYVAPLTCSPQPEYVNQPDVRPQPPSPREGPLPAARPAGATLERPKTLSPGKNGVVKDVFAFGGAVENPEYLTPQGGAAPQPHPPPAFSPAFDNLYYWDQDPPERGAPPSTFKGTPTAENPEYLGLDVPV

[3] = SK-BR-3 cell growth inhibitors, pilot screen, 24 h, human (AID 572;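 active = viability at or below 10% of carrier control in both of two separate runs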;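 note: compound exposure lasted between 18 and 24 h rather than exactly 24 h; 100% = carrier-treated control wells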); settings: SK-BR-3 viability, CellTiter-Glo luminescence, at 10 µM, stronger effect = lower value
[4] = HUVEC growth inhibition – cell-based, human, primary screen (AID 575;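 active = viability at or below 30% in both replicate assays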;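 note: 100% = median of untreated cell wells with 0.1% DMSO on each plate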); settings: HUVEC proliferation, CellTiter-Glo luminescence, 72 h; at 10 µM; stronger effect = lower value
[5] = growth inhibitors of H69AR lung tumor, primary screen, human, duplicate replicates (AID 580;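 active = viability at or under a set limit in both replicates, limit being median viability minus 3 SD, cut at about 48% in these data, passing the limit was not always enough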;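 note: 100% = mean luminescence of untreated wells and 0% = no signal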); settings: H69AR lung tumor cells viability, ATP luminescence, 72 h; at 10 µM; stronger effect = lower value
[6] = reversal of MRP1-mediated doxorubicin resistance, pilot screen, H69AR cells, doxorubicin co-treatment (AID 601;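 active = viability loss from added drug above about 55%, and viability with drug at most 40%, in both replicates, limit read from the data, passing the limit was not always enough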); settings: CellTiter-Glo, 72 h, at 10 µM; for differential viability (reversal): stronger effect = higher value
[7] = 384-well plate pilot, post-Golgi transport modulator project, inhibition of yeast transport mutant growth (AID 636; in the data active = inhibition above about 31%); settings: absorbance 615 nm, about 18 h, stronger effect = higher value
[8] = growth suppression of yeast trafficking mutant, preliminary HTS, modulators of trafficking downstream of Golgi apparatus project, 1536-format plate, OD 615 nm (AID 637); settings: yeast transport mutant growth, absorbance 615 nm, 18 h; stronger effect = higher value
[9] = OD615 S. cerevisiae growth inhibition, permissive medium, pilot counter-assay, permissive growth control for S. cerevisiae lifespan shortening project (AID 705;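 active = growth inhibition above 25% in both replicates, a cutoff set 3 SD above the mean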); settings: OD615, 24 h, at 10 µM, stronger effect = higher value
[10] = Restrictive medium S. cerevisiae growth inhibition, OD615, pilot screen of yeast lifespan reduction project, restrictive growth control (AID 706;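 active = growth inhibition above a set limit, 3 SD over mean compound inhibition, in both replicates, cut at about 43% in these data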;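 note: modified DeaD lifespan yeast strain shifted to restrictive glucose medium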); settings: OD615, 48 h, at 10 µM, stronger effect = higher value
[11] = viability gain of MRP-1-high H69AR cells under doxorubicin, pilot screen, MRP-1 activator project, CellTiter-Glo, duplicate (AID 807;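 active = viability increase at or above a cutoff of the median across tested compounds plus 3 SD, cut at about 8.5% in these data, passing the limit was not always enough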;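 note: compound pretreatment 18-22 h then 72 h combined with doxorubicin; 0% = doxorubicin alone and 100% = vehicle without doxorubicin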); settings: H69AR viability with doxorubicin, CellTiter-Glo luminescence; at 10 µM; stronger effect = higher value
[12] = growth suppression of beta-catenin knockout HCT116, pilot screen, human colon tumor cells (AID 823;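 active = cell viability at or below a set limit in both duplicate runs, the limit being the all-compound median minus 4 SD, cut at about 23% in these data, passing the limit was not always enough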;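 note: 0% = wells killed by 20 µM Hyamine and 100% = untreated DMSO cell wells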); settings: CellTiter-Glo, 60 h, at 10 µM, stronger effect = lower value
[13] = growth suppression of PTEN-deleted HCT116, pilot screen, cell-based, HCT116 clonal line, CellTiter-Glo (AID 824;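 active = viability at or below 27.92% in each of two runs, the all-compound median minus 4 SD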;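 note: 0% = 20 µM Hyamine control and 100% = vehicle cell control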); settings: 60 h, at 10 µM, stronger effect = lower value
[14] = inhibitors of the yeast RAM network, pilot screen, dse1pr::URA3 reporter, 5-FOA selection (AID 869;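 active = inhibition over a set limit, the all-compound mean plus 3 SD, in both replicate runs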;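 note: 0% = DMSO wells with no growth and 100% = 10 µM 1-NA-PP1 with full growth; RAM network block rescues cells from 5-FOA so hits raise OD615 growth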); settings: S. cerevisiae dse1pr::URA3 5-FOA growth, OD615, 2 d; at 10 µM; stronger effect = higher value; strain carries analog-sensitive mutant Cbk1 kinase
[15] = RAM signaling pathway blockade in yeast – S. cerevisiae, Pdr1DBD-CYC8 efflux-inhibited sensitized strain, primary screen (AID 1298;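 active = RAM network inhibition above 8.4% in each of two replicates, 3 SD over the compound average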;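 note: 0% = DMSO untreated cells without growth and 100% = 10 µM 1-NA-PP1 full growth; higher means more yeast growth rescued from 5-FOA killing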); settings: S. cerevisiae cbk1-as DSE1-URA3 strain, 5-FOA growth OD615, 2 d; at 50 µM; stronger effect = higher value
[16] = H69AR cells + 2 uM doxorubicin, measured here: viability with 2 uM doxorubicin, stronger effect = lower value
[17] = H69AR cells, compound alone cytotoxicity

| SMILES | viability [1] [%] | Her2 level [2] | viability [3] | viability [4] | viability [5] | differential viability (reversal) ([6]; H69AR cells + 2 uM doxorubicin) | viability [6, 16] [%] | viability [6, 17] [%] | inhibition [7] | inhibition [8] | growth inhibition [9] | growth inhibition [10] | viability increase [11] | viability [12] | viability [13] | inhibition [14] | RAM network inhibition [15] |
| --- | --- | --- | --- | --- | --- | --- | --- | --- | --- | --- | --- | --- | --- | --- | --- | --- | --- |
| CC(=O)NC(CCS(C)(=O)=O)C(=O)Nc1cccc(C)c1 (stereo not given) | 88.5 | 121% (inactive) | 88.5% (inactive) | 89.3% (inactive) | 94.1% (inactive) | 1.42% (inactive) | 92.7 | 94.1 | 1.87% (inactive) | 1.83% (inactive) | -12.4% (inactive) | -11.9% (inactive) | 0.75% (inactive) | 103% (inactive) | 100% (inactive) | 1.04% (inactive) | 2.51% (inactive) |
| CC(=O)Nc1cc(N2C(=O)CCC2=O)ccc1Cl | 93 | 97% (inactive) | 93% (inactive) | 110% (inactive) | 103% (inactive) | 12.4% (inactive) | 90.5 | 103 | 0.4% (inactive) | 6.45% (inactive) | -10.2% (inactive) | -12.5% (inactive) | -1.29% (inactive) | 102% (inactive) | 103% (inactive) | 1.19% (inactive) | 1.88% (inactive) |
| Clc1ccc(Nc2ncnc3c2cnn3-c2ccccc2)cc1 | 116 | 90.5% (inactive) | 116% (inactive) | 86% (inactive) | 78.7% (inactive) | 7.29% (inactive) | 71.4 | 78.7 | -4% (inactive) | 0% (inactive) | -10.8% (inactive) | -13.1% (inactive) | -2.81% (inactive) | 81.7% (inactive) | 74.8% (inactive) | 0.855% (inactive) | -0.47% (inactive) |
| CCCCOc1ccc(-c2ncc(Cl)cn2)cc1 | 110 | 117% (inactive) | 110% (inactive) | 119% (inactive) | 93.9% (inactive) | 9.19% (inactive) | 84.8 | 93.9 | -4.94% (inactive) | 0.83% (inactive) | -14.9% (inactive) | -12.5% (inactive) | 3.52% (inactive) | 86.9% (inactive) | 96.8% (inactive) | 1.26% (inactive) | 3.37% (inactive) |
| COc1ccc(N(C)C(=O)CCS(=O)(=O)c2cccc3nonc23)c(OC)c1 | 89 | 86.5% (inactive) | 89% (inactive) | 95.7% (inactive) | 104% (inactive) | 9.71% (inactive) | 93.9 | 104 | -6.71% (inactive) | -3.49% (inactive) | -16.1% (inactive) | -20.6% (inactive) | -0.31% (inactive) | 100% (inactive) | 98.8% (inactive) | 1.43% (inactive) | 3.65% (inactive) |
| CCCCN(CCCC)CCn1cnc2c([nH]c3ccc(OC)cc32)c1=O | 76 | 90.5% (inactive) | 76% (inactive) | 121% (inactive) | 80.2% (inactive) | -12.8% (inactive) | 92.9 | 80.2 | -1.67% (inactive) | 2.17% (inactive) | -6.29% (inactive) | 3.9% (inactive) | -3.78% (inactive) | 82.8% (inactive) | 86.2% (inactive) | 0.545% (inactive) | 2.03% (inactive) |
| CSc1ccccc1NC(=O)c1cnc2n(c1=O)CCS2 | 97.5 | 82.5% (inactive) | 97.5% (inactive) | 111% (inactive) | 84.7% (inactive) | -6.53% (inactive) | 91.3 | 84.7 | -1.87% (inactive) | -1.33% (inactive) | -10.6% (inactive) | 3.57% (inactive) | -0.39% (inactive) | 105% (inactive) | 85.8% (inactive) | 2.75% (inactive) | -0.78% (inactive) |
| COc1ccc(N2CCN(C(c3ccccc3)c3sc4nc(C)nn4c3O)CC2)cc1 (stereo not given) | 91.5 | 101% (inactive) | 91.5% (inactive) | 82.2% (inactive) | 90% (inactive) | -8.41% (inactive) | 98.4 | 90 | -4.93% (inactive) | -2.17% (inactive) | 1.81% (inactive) | -0.505% (inactive) | -1.28% (inactive) | 96.8% (inactive) | 97.3% (inactive) | 2.81% (inactive) | -0.02% (inactive) |
| COc1ccc(C(=O)CN2C3=NCCCN3c3ccccc32)cc1OC | 89 | 109% (inactive) | 89% (inactive) | 81.3% (inactive) | 82.4% (inactive) | 5.29% (inactive) | 77.1 | 82.4 | -0.39% (inactive) | 2.5% (inactive) | -6.53% (inactive) | -6.88% (inactive) | -2.15% (inactive) | 56.2% (inactive) | 64.7% (inactive) | 1% (inactive) | 2.03% (inactive) |
| CC(=O)Nc1cccc(Oc2nc(C)cc(C)c2C#N)c1 | 96.5 | 106% (inactive) | 96.5% (inactive) | 94.1% (inactive) | 87.3% (inactive) | -4.33% (inactive) | 91.7 | 87.3 | -2% (inactive) | 0.5% (inactive) | -17.1% (inactive) | -19.5% (inactive) | 2.21% (inactive) | 107% (inactive) | 102% (inactive) | 1.34% (inactive) | 0.78% (inactive) |
